# High-throughput results from PubChem.
# A selection: hits, their analogues and other compounds. The true share with any hit is near 12%.
# HP1b chromo inh: inhibitors of HP1-beta chromodomain binding to methylated histone tails; P83916; AlphaScreen HP1-beta / biotin-H3K9me3 peptide binding; Potency, µM (highest dose often 114 µM), without a hit: at the highest dose activity change, negative = inhibition, most hits filed as inhibitors; 390,000 compounds, 0.56% hits; AID 540317; also: nearly all actives have a fitted effect of over 70% in size
# Target sequence (P83916 whole entry, looked up): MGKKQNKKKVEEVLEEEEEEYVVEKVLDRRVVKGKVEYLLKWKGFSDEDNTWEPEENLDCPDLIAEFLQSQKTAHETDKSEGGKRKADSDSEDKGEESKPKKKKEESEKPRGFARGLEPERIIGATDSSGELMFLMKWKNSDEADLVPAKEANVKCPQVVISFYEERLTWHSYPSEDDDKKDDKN
#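 HP1-beta protein (50 nM final) preincubated 30 min at room temperature with biotinylated H3(1-18)K9me3 peptide (50 nM) in PBS pH 7.4, 0.01% Tween-20, then compound added for 30 min. AlphaScreen streptavidin donor/nickel chelate acceptor beads (10 ug/mL final), 30 min dark, luminescence read.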
# PLK1 PBD inh: PLK1 (human) polo-box domain binding inhibition; Plk1 PBD binding of FITC phosphopeptide, fluorescence polarization; Potency, µM, without a hit: max response, negative = inhibition, most hits filed as inhibitors; 360,000 compounds, 2.8% hits; also: series mostly up to about 57 µM; % is scaled to controls: 0 for no effect and ±100 for the full control effect; nearly all actives have a fitted effect of over 65% in size
# G9a block: G9a (human) methyltransferase inhibition; AID 504332; G9a H3K9 monomethylation, AlphaScreen, 2 h; 350,000 compounds, 8.8% hits; Potency, µM (top dose mostly 102 µM), for the others: top-dose activity, negative = inhibition, actives largely listed as inhibitors; also: % is scaled to controls: 0 for no effect and ±100 for the full control effect; nearly all actives have a fitted effect of over 75% in size
# Target sequence (Q96KQ7 913-1193 limits assumed): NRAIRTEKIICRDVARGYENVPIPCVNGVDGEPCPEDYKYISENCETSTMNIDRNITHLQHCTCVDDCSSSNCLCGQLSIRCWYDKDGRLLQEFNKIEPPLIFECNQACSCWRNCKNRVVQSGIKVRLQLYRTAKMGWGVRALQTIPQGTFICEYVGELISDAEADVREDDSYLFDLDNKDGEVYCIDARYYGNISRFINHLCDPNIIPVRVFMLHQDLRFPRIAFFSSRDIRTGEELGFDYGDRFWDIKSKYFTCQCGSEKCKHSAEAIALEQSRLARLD
#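 G9a (20 nM) was preincubated 15 min with compound, then reacted 2 h at room temperature with 500 nM biotin-H3K9 peptide and 20 µM SAM. Monomethyl-H3K9 detected by AlphaScreen using anti-H3K9me1 antibody.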
# Sfp PPTase inh: blocks B. subtilis Sfp PPTase activity | Q9F4F7 | Biochemical Sfp PPTase activity, qHTS | Potency, µM, for the others: largest response in the series, negative = inhibition, usual class: inhibitors | 310,000 compounds, 3.5% hits | AID 1490;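 also: the enzyme is Sfp with the accession as filed and its product quenches rhodamine fluorescence; 0% = enzyme reaction without inhibitor and -100% = no enzyme wells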
#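 Compounds were incubated with enzyme (final 15 nM) for 15 min at room temperature before substrate addition started the reaction. Fluorescence at 525 nm excitation, 598 nm emission was recorded immediately and after 30 minutes.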
# JMJD2A Tudor: JMJD2A Tudor domain (human) inhibition; 390,000 compounds, 4.4% hits; AID 504339; O75164; Potency, µM (doses to about 114 µM), inactives show at the top dose activity change, negative = inhibition, most hits filed as inhibitors; AlphaScreen JMJD2A-Tudor / H3K4me3 peptide binding; also: % is scaled to controls: 0 for no effect and ±100 for the full control effect; nearly all actives have a fitted effect of over 50% in size
# BAZ2B inh: BAZ2B (human) inhibition | Potency, µM (highest dose often 114 µM), inactives show at the highest dose activity change, negative = inhibition, most hits filed as inhibitors | AlphaScreen BAZ2B-H3K14Ac peptide displacement | Q9UIF8 | 360,000 compounds, 4.4% hits; also: % is scaled to controls: 0 for no effect and ±100 for the full control effect; nearly all actives have a fitted effect of over 60% in size
#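 AlphaScreen displacement of biotin-H3(5-23)K14Ac peptide (50 nM final) from BAZ2B (50 nM final) in PBS pH 7.4, 0.01% Tween-20; complex preformed 30 min RT, then compounds (top 110 uM) 30 min RT, beads 20 min dark.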
# The depositor's hits bear a star; ? = inconclusive; . = not tested or not shown; [ ] = dose if it differs, or a comment. Calls follow the shape of the dose curve; as a rule, active = well fitted curve in the direction sought with a large enough effect; inconclusive = small, poorly fitted or top-dose-only effect, or another doubt; inactive = no such curve, though single readings can be large; an effect the other way counts as inactive or inconclusive. Potency is read from the fitted curve at half-maximal effect.
SMILES,HP1b chromo inh,PLK1 PBD inh,G9a block,Sfp PPTase inh,JMJD2A Tudor,BAZ2B inh
O=C1CCc2cc(S(=O)(=O)Nc3ccc(Cl)c(Cl)c3)ccc2N1,.,.,.,.,-13%,.
COC(=O)CN1C(=S)N(C)C(=O)/C1=C/c1cccs1,34%,0%,-1%,27%,-12%,-19%
Cc1ccc(C(=O)N2CCN(c3ccc(NC(=O)c4ccc(Br)o4)cc3)CC2)cc1,-19%,-2%,?,-15%,?,?
CC(=O)c1ccccc1NC(=O)CN1C(=O)NC2(CCCCCCC2)C1=O,16%[57 µM],-3%,.,.,6%,.
CC[C@H](C)[C@H](NC(=O)[C@H](CC(C)C)NC(=O)[C@@H](N)CO)C(=O)NCC(=O)N[C@@H](CCCCN)C(=O)N[C@H](C(=O)O)C(C)C,.,.,.,-7%,.,.
CC(C)(C)Cc1nnc(NC(=O)Cc2cccs2)s1,?,19µM*,3%,18%,-5%[11.4 µM],-2%
Cc1cccc(OCC(=O)NN2C(=O)C3C4C=CC(O4)C3C2=O)c1 (stereo not given),0%,-4%,8.9µM*,40µM*,-11%,-12%
Cc1cc(Cl)ccc1OCC(=O)OCC(=O)NCCNC(=O)COC(=O)COc1ccc(Cl)cc1C,27%,-2%,.,.,-15%,.
CC(C)n1cc(/C=C2\NC(=O)N(c3cccc(Cl)c3)C2=O)c2ccccc21,16%,0%,?,-4%,-11%,-14%
CCC1=C2CC[C@H]3C(=O)N(C)C(=O)[C@H]3[C@H]2[C@@]2(Cc3ccccc3)C(=NCCc3c[nH]c4ccccc34)OC(=O)N2C1=O,.,.,.,25%,.,.
CN(CC(=O)Nc1ccc(N2CCOCC2)cc1)C(=O)CSc1ccccc1F,36%,?,?,.,-13%,2%
CC(C)Cn1c(SCc2nc3ccccc3c(=O)[nH]2)nc2ccccc2c1=O,17%,1%,2%,2%,-8%,89µM*
O=C(O)CSc1ncnc2sc3c(c12)CCCC3,7%,-15%,.,-22%,-12%,5%
CCCCCc1nc2sc3c(c2c(=O)n1NC(=O)c1ccc([N+](=O)[O-])cc1)CC(C)(C)OC3,-19%,-12%,71µM*,8%,?,-10%
O=c1oc2ccc(Cl)cc2cc1-c1cn2c(n1)sc1ccccc12,35%,.,9%[59 µM],.,-12%,1%
COc1ccccc1NC(=O)CC(NC1CCCCC1)C(=O)O (stereo not given),11%,2%,50µM*,-1%,-3%,-23%
O=c1cnc2cnc(N3CCNCC3)nc2n1Cc1ccc(F)cc1,.,.,7%[0.501 µM],2%,.,.
O=S(=O)(c1cccc(-c2n[nH]c(=S)n2-c2cccc(C(F)(F)F)c2)c1)N1CCOCC1,24%,-4%,.,.,?,.
C=C(C)C1CC=C(CN2CC(C)OC(C)C2)CC1 (stereo not given),?,0%,7.9µM*,?,4µM*,?
NC(=O)C1CCN(Cc2nc3ccccc3c(=O)[nH]2)CC1,6%,1%,?,0%,3.2µM*,-35%
Cc1ccc(NCN2C(=O)C3C4C=CC(C4)C3C2=O)cc1 (stereo not given),-8%,3.4µM*,7%,0%,18µM*,9%
COc1ccc(N2Cc3cccc(C(=O)N4CCN(C(=O)c5ccco5)CC4)c3C2=O)cc1,?,?,45µM*,?,50µM*,50µM*
Cc1ccc(CSc2c(C)cnc3c2c(=O)n(C)c(=O)n3C)cc1,33%,.,-29%[59 µM],.,-4%,1%
CC(=O)NC(CC(=O)NC1CCCCCC1)c1ccccc1 (stereo not given),19%,-4%,?,11%,-11%,3%
O=C(CNCc1ccccn1)Nc1ccc([N+](=O)[O-])cc1C(=O)Nc1ccccc1F,13%,-14%,13%,3%,45µM*,18µM*
CC(C)NCCOc1cccc(Br)c1,11%,1%,50µM*,2%,4%,?
CCCn1c(N)c(N(CCOC)C(=O)c2cc(-c3ccco3)nc3ccccc23)c(=O)[nH]c1=O,14%,-17%,40µM*,45µM*,?,?
